Bioassay records deposited in PubChem by National Center for Advancing Translational Sciences (NCATS).
Sampled rows, rich in hits. Any-hit rate of the full collection: about 2.8%.
SNCA expr inh = Primary qHTS assay for inhibitors of alpha-synuclein gene (SNCA) expression; HEK-293 SNCA-luciferase knock-in, luminescence, 24 h; Potency, µM (doses to about 57.2 µM), inactives show top-dose activity change, negative = inhibition, hits mostly inhibitors; 140,000 tested, 0.17% active;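 also: potency is read from the fitted curve at half-maximal effect; plate controls were DMSO cells for no effect and cell-free wells for full effect; nearly all actives have a fitted effect of over 45% in size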
HEK293 viab = GF-AFC viability counterscreen for inhibitors of alpha-synuclein gene (SNCA) expression. 150,000 tested, 0.12% active. Potency, µM (highest dose often 57.1 µM), for the others: at the top dose activity change, negative = cytotoxicity, most hits filed as cytotoxic. HEK-293-SNCA-luc viability, GF-AFC fluorescence, 24 h. AID 1671193, 2021;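 also: potency is read from the fitted curve at half-maximal effect; 0% = DMSO-treated cells and -100% = medium-only wells without cells; nearly all actives have a fitted effect of over 30% in size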
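HEK-293-SNCA-luc cells (1500/well) plated 24 h, then exposed 24 h to a dilution series; GF-AFC added 30 min at 37C, fluorescence 405/540 nm; normalised to medium-only and DMSO wells, Hill fit.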
IP6K1 inh = Primary qHTS assay for small molecule inhibitors of Inositol hexaphosphate kinase 1 (IP6K1). Inositol hexakisphosphate kinase 1 (Homo sapiens), Q92551. IP6K1 kinase, ADP-Glo luminescence, 2 h; hits give low values. activity change, % (series mostly up to about 58 µM). 140,000 tested, 0.81% active. AID 1645851, 2021; in the data active = activity change below about -25%; also: % is scaled to controls: 0 for no effect and ±100 for the full control effect
Target sequence (Q92551 whole entry, looked up): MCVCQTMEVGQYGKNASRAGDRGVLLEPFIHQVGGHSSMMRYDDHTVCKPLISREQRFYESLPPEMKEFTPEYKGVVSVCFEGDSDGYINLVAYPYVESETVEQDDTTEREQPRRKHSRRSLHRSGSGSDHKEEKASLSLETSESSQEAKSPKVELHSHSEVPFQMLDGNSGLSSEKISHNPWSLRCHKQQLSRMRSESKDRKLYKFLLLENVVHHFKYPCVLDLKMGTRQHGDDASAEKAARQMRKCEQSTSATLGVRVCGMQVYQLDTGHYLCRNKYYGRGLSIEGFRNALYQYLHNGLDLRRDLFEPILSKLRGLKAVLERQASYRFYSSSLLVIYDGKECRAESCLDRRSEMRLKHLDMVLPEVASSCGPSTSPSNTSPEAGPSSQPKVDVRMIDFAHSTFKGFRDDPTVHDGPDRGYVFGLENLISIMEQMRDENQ
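ADP-Glo luminescence measures ADP made by human IP6K1 during a 2 h RT reaction with ATP/IP6 (mix at 1.3 mM/130 uM); top library doses 57.5 and 19.1 uM final.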
KDM5B inh = Primary screen for KDM5B Histone Demethylases FDH-coupled qHTS; Lysine-specific demethylase 5B (Homo sapiens), Q9UGL1; KDM5B demethylase, FDH-coupled NADH fluorescence (FDH is formaldehyde dehydrogenase); Potency, µM (series often up to 57.7 µM), usual class: inhibitors; 220,000 tested, 2.6% active; AID 1347165, 2019; also: potency is read from the fitted curve at half-maximal effect; 0% is about no effect; nearly all actives have a fitted effect of over 70% in size
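Coupled FDH/NAD⁺ fluorescence readout. KDM5BΔAP 200 nM final; compound titration, 10 min RT preincubation; substrate mix 12.5 µM H3K4me3, 25 µM 2-OG, 50 µM Fe(II), 100 µM ascorbate, 0.25 mM NAD⁺, 0.25 U/mL FDH; ΔRFU over 30 min.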
IP6K1 conf = Confirmatory qHTS assay for small molecule inhibitors of Inositol hexaphosphate kinase 1 (IP6K1); Potency, µM (top dose mostly 49 µM), for the others: at the top dose activity change, negative = inhibition, most hits filed as inhibitors; recombinant IP6K1 kinase, ADP-Glo luminescence, 2 h; 1,200 tested, 13% active; AID 1645852, 2021; shares compounds with IP6K1 inh; also: potency is read from the fitted curve at half-maximal effect; % is scaled to controls: 0 for no effect and ±100 for the full control effect; nearly all actives have a fitted effect of over 65% in size
Active calls of the source: *; i = inactive; ? = inconclusive; / = no result given; [ ] = another dose, or the depositor's remark. Unless noted, calls follow the shape of the dose curve; as a rule, active = well fitted curve in the direction sought with a large enough effect; inconclusive = small, poorly fitted or top-dose-only effect, or another doubt; inactive = no such curve, though single readings can be large; an effect the other way counts as inactive or inconclusive.

SMILES | SNCA expr inh | HEK293 viab | IP6K1 inh | KDM5B inh | IP6K1 conf
Cc1cccc(-c2cnc3[nH]cc(CC(N)=O)c3c2)c1 | 3%[87.6 µM] | 3%[87.6 µM] | -32* | 32µM* | ?
Fc1cc(-c2cccc3ncc(-c4cnn(C5CCNCC5)c4)nc23)cc(F)c1CN1CCOCC1 | ? | ? | 12 | / | -4%
O=C(Nc1ncc([N+](=O)[O-])s1)c1ccccc1O | / | ? | -31* | / | ?
Cc1ccc(NC(=O)C(NS(=O)(=O)c2ccc3c(c2)CCC(=O)N3)c2ccccc2)cc1C (stereo unspecified) | 65% | -4% | -32* | ? | -4%
Cc1ccc(-n2nc(CO)c(C(=O)NC(C)CCCc3ccccc3)n2)cc1 (stereo unspecified) | 40% | -8% | -31* | i | -18%
COc1ccc(Cc2nc3nccc(-c4ccc5c(c4)OCCCO5)n3n2)cc1 | 2% | 4% | 12 | ? | /
COc1ccc(-c2ccnc(N[C@H]3CO[C@H]4[C@@H]3OC[C@@H]4NS(=O)(=O)c3ccc(C)cc3)n2)cc1 | -5% | -2% | -2 | i | /
FC(F)(F)c1ccccc1-c1nc(NCc2ccc(-c3ccc(Cl)c(Cl)c3)cc2)c2ccccc2n1 | / | / | / | / | -4%
Cc1ccc(Cl)cc1NC(=O)c1oc2c(c1C)-c1[nH]ncc1CC2 | 67% | 2% | -40* | ? | ?
CCc1ccc(C(=O)NCc2nnc3cc(-c4nc(C(C)C)no4)ccn23)cc1 | ? | -30% | -6 | i | /
CSc1ccc(CCNC(=O)Cn2nc(C)n3c(cc4sccc43)c2=O)cc1 | 2% | 7% | -80* | i | -2%
COc1cc(OC)cc(-n2c(=O)c3ccccc3n(Cc3ccccc3C#N)c2=O)c1 | 7% | -19% | -28* | i | -14%
CNC(=O)c1cccc(-c2cnc3[nH]cc(CC(=O)N(C)c4ccccc4)c3c2)c1 | -1%[87.6 µM] | ? | -29* | i | ?
Cc1ccc(-c2nnc([C@H]3CCN(C(=O)COCC(=O)O)C3)o2)cc1 | 2%[87.6 µM] | 1%[87.6 µM] | 12 | i | /
Cc1noc(C)c1-c1cc2c(cc(-c3ccccc3)n2C)c(-c2ccnn2C)n1 | 17%[87.6 µM] | -17%[87.6 µM] | -45* | i | ?
O=C(Nc1ccc(I)cc1)c1cc(-c2ccc[nH]2)n[nH]1 | 75% | -9% | -10 | i | ?
CCc1cc(N2CCC(Oc3ccccc3OC)(C(=O)O)CC2)nc(C)n1 | 15% | -5% | -32* | i | -11%
CCc1nnc(NC(=O)c2nc(S(C)(=O)=O)ncc2Cl)s1 | ? | ? | -35* | ? | -10%
CCCN(CCC)CCNC(=O)c1cc2c(=O)oc3ccc(C)cc3c2s1 | -16% | 17% | -25* | ? | -4%
CC1(CNc2ccccc2)COc2ccc(C(=O)NC3CCOCC3)cc2N1 (stereo unspecified) | ? | -5%[87.6 µM] | -1 | ? | /
CN[C@H](CC(C)C)C(=O)N[C@H]1C(=O)N[C@@H](CC(N)=O)C(=O)N[C@H]2C(=O)N[C@H]3C(=O)N[C@H](C(=O)N[C@H](C(=O)O)c4cc(O)cc(O)c4-c4cc3ccc4O)[C@H](O[C@H]3C[C@](C)(N)[C@@H](O)[C@H](C)O3)c3ccc(c(Cl)c3)Oc3cc2cc(c3O[C@@H]2O[C@H](CO)[C@@H](O)[C@H](O)[C@H]2O[C@H]2C[C@](C)(NCc3ccc(-c4ccc(Cl)cc4)cc3)[C@@H](O)[C@H](C)O2)Oc2ccc(cc2Cl)[C@H]1O | / | 10%[23.9 µM] | -32* | / | ?
O=C(c1ccc2nnc(-c3ccc(Cl)cc3)n2c1)N1CCCC1 | ? | 6%[87.6 µM] | 4 | / | /
Cc1ccc(CNc2nc(-c3ccccc3C(F)(F)F)nc3ccccc23)s1 | / | / | / | / | -7%
CNc1ncc(C(=O)N2CC[C@@](O)(COC)C(C)(C)C2)cn1 | 8% | -3% | 6 | ? | /
Cn1c(=O)n(C)c2cc(NC(=O)CN3C(=O)COc4ccccc43)ccc21 | / | / | / | i | /
SMILES | SNCA expr inh | HEK293 viab | IP6K1 inh | KDM5B inh | IP6K1 conf
COCCCNc1nc(NCc2ccc(C)cc2)c2cnn(C)c2n1 | -3% | -11% | -36* | ? | -8%
Cc1[nH]c(/C=C2\C(=O)Nc3ccc(F)cc32)c(C)c1C(=O)NCCN1CCCC1 | / | -11% | -5 | / | 2%[18.9 µM]
Cc1cccc(-c2nc3c4ccccc4nc(NCc4ccccc4Cl)n3n2)c1 | 90% | 4% | -27* | i | -26%
CN1CCN(C(=O)CC[C@H]2CNC(=O)[C@@H]3[C@@H](CCN3Cc3ncc[nH]3)N2C)CC1 | 4%[87.6 µM] | 5%[87.6 µM] | 7 | i | /
Cc1ccc(/C=C/c2nc3ccccc3[nH]2)cc1 | -93% | -6% | -41* | ? | 10µM*
Cn1cnc2c(F)c(Nc3ccc(Br)cc3F)c(C(=O)NOCCO)cc21 | -3% | 4% | 12 | / | -12%
Cc1ccc(C)c(N2CCN(c3ccc(NC(=O)c4cccs4)cc3C(=O)O)CC2)c1 | 20% | 1% | -33* | ? | ?
Cc1ccc(C(=O)N2CCc3nc4cc(-c5ccccc5)[nH]n4c(=O)c3C2)cn1 | ? | -2% | 0 | ? | /
COc1ccc(CNC(=O)c2cc3c(-c4ccccc4F)nn(C)c3s2)cc1 | -10% | -21% | -36* | ? | ?
CCn1cc(-c2ccc(C)cc2)cc1C(=O)N1CCC(C)CC1 | -15% | -7% | -30* | i | ?
COc1cc(OC)c(NC(=O)C2=C(C)C(=O)OC23CCCCCC3)cc1Cl | 18% | 2% | -100* | i | -13%
CN1CCOc2nc(-c3cccc(OC(F)(F)F)c3)ncc2C1=O | -27%[87.6 µM] | -21%[87.6 µM] | 3 | i | /
COc1ccccc1OC1(C(=O)O)CCN(Cc2cnn(C)c2C)CC1 | 47% | ? | -29* | ? | -3%
CCCC(=O)OCOC(=O)C1=C(C)NC(C)=C(C(=O)OC)C1c1cccc(Cl)c1Cl (stereo unspecified) | -22%[25.6 µM] | 12%[23.9 µM] | 7 | / | -6%
Clc1ccc(-c2cc3c(cn2)CN(Cc2ccncc2)CCN3)cc1 | -20%[87.6 µM] | -2%[87.6 µM] | -27* | 32µM* | -1%
O=C(Cc1c[nH]c2ncc(-c3cccc(Cl)c3)cc12)NCc1cccnc1 | 1%[87.6 µM] | -14%[87.6 µM] | -27* | ? | ?
Cn1cc(-c2ccc(Cl)cc2)cc1C(=O)O | 28% | -5% | -18 | i | /
CCN(CC)Cc1cnc2c(C(=O)NC3CCC3)cnn2c1 | 0% | -1% | -2 | ? | /
CCCSCCCNC(=O)C1CCN(c2nc3ccccc3nc2C(F)(F)F)CC1 | 1% | -1% | -29* | i | -9%
COc1ccc(-c2ccc(C(=O)N(C)C)c(Cl)c2)nn1 | / | / | -46* | / | ?
COCCOc1cc(-c2noc([C@@H]3CCCN3C3CCN(C(C)=O)CC3)n2)ccn1 | 12%[87.6 µM] | -2%[87.6 µM] | -8 | i | /
CCOCC(=O)N1CCCn2cc(-c3ccccc3)nc21 | 11% | -7% | 1 | ? | /
COc1ccc([S+](=O)([O-])c2nnn3c2nc(NCc2ccncc2)c2ccccc23)cc1 | 33% | -4% | 8 | ? | /
O=C(C[C@H]1NC(=O)c2ccccc2NC1=O)NCCCc1nc2ccccc2[nH]1 | -25% | 1% | 17 | i | /
Cn1nnnc1Sc1ncnc2scc(-c3ccc4c(=O)ccoc4c3)c12 | / | / | / | / | -17%
O=C(O)CCCCCCCCC(O)CN1CCCCC1 (stereo unspecified) | / | / | / | i | /
Cc1ccc(NCc2cccn2-c2nnc(N3CCC(C(=O)NCc4ccc(OC(C)C)cc4)CC3)s2)cc1 | ? | -8% | -10 | ? | /
